Laboratory results published in the supplement of paper PMC10338343.
± gives the standard deviation. The full ranking holds about 6,200 sequences; the median of “pre-steady-state target cleavage rate” is about 0.29, and the highest 2% start at about 2. This excerpt belongs to a sample that is enriched for the highest values.

tested on: MIWI (PIWIL1) piRISC loaded with piRNA #1 (30 nt); test: pre-steady-state target cleavage rate (min^-1); MIWI and MILI are mouse PIWI proteins and EfPiwi is from a freshwater sponge; tags in brackets are library labels; higher = faster piRNA-guided slicing of the target; settings: guide: piRNA #1 5'p-UGAGGUAGUAGGUUGUAUAGUAUCCAGAGG; auxiliary factor: 500 nM mouse GTSF1
Experimental: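 Cleave-'n-Seq: a library of target RNAs (target site embedded in constant flanks, ACAGCATTCCGCGTTAGTGATATCCG... 5' flank; DNA-blocked outside the site) at 0.1 nM was incubated with 1 nM active mouse MILI or MIWI piRISC (synthetic 5'-monophosphorylated piRNA guide) with or without 500 nM mouse GTSF1 at 33 °C for 1 min to 16 h. Uncleaved targets were sequenced and normalised to non-target controls, and the pooled three trials were fitted to a burst-and-steady-state model to give the pre-steady-state cleavage rate (min^-1; k3 is constrained to at most 1e-4). Sequence is the target site only; target names encode pairing extent (gX:gY) and contiguous / 1-mismatch / 2-mismatch / bulge geometry. Fits with R² ≤ 0 are excluded.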

Row | Sequence | pre-steady-state target cleavage rate
1 | CCUCUGGAUACUAUACAACCUACUAUCUCA | 1.09 ± 0.076
2 | GGUCUGAUACUAUACAACCUACUACCUCA | 1.79 ± 0.1
3 | GGAGACCUAUGUAUACAUCCUAGUACCUCA | 0.00528 ± 0.0014
4 | CCUCUGGAUACUAUACAGACCUACUACCUCA | 0.0114 ± 0.0052
5 | GGAGACCAUUCUAUACAACCUACUACCACA | 1.16 ± 0.1
6 | GGUCGGGAUACUAUACAACCUACUACCUCA | 1.66 ± 0.11
7 | GGAGUGGAUACUAUCACAACCUACUACCUCA | 1.49 ± 0.12
8 | GCACUGGAUACUAUACAACCUACUACCUCA | 1.81 ± 0.093
9 | GCUCUGGUUACUAUUCAACCUACUACCUCA | 1.88 ± 0.12
10 | GGAGACCAUACUAUUCAACCUACUACCUGA | 0.64 ± 0.075
11 | GGAGACCUAUGAUAAGUACCUACUACCUCA | < 0.0001
12 | GGACAGGUUACUAUACAACCUACUACCUCA | 1.9 ± 0.14
13 | GGAGUGCAUACUAUACAACGUACUACCUCA | 0.714 ± 0.039
14 | GCUCUGGAUACUAUACAACCUACUACUCA | 1.64 ± 0.14
15 | GGACUGGAUACUUAUCAACCUACUACCUCA | 0.719 ± 0.1
16 | GGUCUGGAAACUAUACAACCAACUACCUCA | 0.138 ± 0.015
17 | CCUCUUGGAUACUAUACAACCUACUACCUCA | 2.3 ± 0.12
18 | GCUCUCGGAUACUAUACAACCUACUACCUCA | 1.76 ± 0.088
19 | GCGCUGGAUACUAUACAACCUACUACCUCA | 1.85 ± 0.1
20 | GCUCUGGAUAAUAUACAACCUACUACCUCA | 2.07 ± 0.13
21 | GGAGACCUAUCUUUACAACCUACUACCACA | 0.129 ± 0.03
22 | CCUCACGAUACUAUACAACCUACUACCUCA | 2.1 ± 0.12
23 | GGAGAGGAUACUAUACACCCUACUACCUCA | 1.4 ± 0.068
24 | CCUCUGGAUACUAUACAACCUACUACUCA | 1.76 ± 0.15
25 | GGACUGGAUACGAUACAACCUACUACCUCA | 1.64 ± 0.1

Row | Sequence | pre-steady-state target cleavage rate
26 | UCUCUGGAUACUAUACAACCUACUACCUCA | 2.04 ± 0.1
27 | GGUCUGGUUACUAUACAACCUACUACCACA | 0.747 ± 0.068
28 | CGCUCUGGAUACUAUACAACCUACUACCUCA | 2.27 ± 0.14
29 | GGUCUGGUUACAAUACAACCUACUACCUCA | 1.59 ± 0.12
30 | GGAGACCUAUCUAUACUACCUACAACCUCA | 0.0031 ± 0.0021
31 | GGACUGGAUUCUAUACAACCUACUAGCUCA | 0.118 ± 0.022
32 | GGACUAGAUACUAUACAACCUACUACCUCA | 1.77 ± 0.1
33 | GGAGACCUAUGUAUACAACCUACUCACCUCA | 0.144 ± 0.027
34 | CCUCUGGAUACUAUACAACCUACUACCUCC [g2:g30:cont:t1C] | 2.18 ± 0.14
35 | GGAGAUGAUACUAUACAACCUACUACCUCA | 1.86 ± 0.095
36 | GCUCUGGUUACUAUACAACCUACUACCACA | 2.3 ± 0.24
37 | GGUCUCGAUUCUAUACAACCUACUACCUCA | 1.74 ± 0.1
38 | GGACUGGAUACCUAUACAACCUACUACCUCA | 1.15 ± 0.095
39 | GCUCUGGAUACUAUACUACCUACAACCUCA | 0.938 ± 0.086
40 | GGAGUGCAUACAAUACAACCUACUACCUCA | 1.11 ± 0.092
41 | CCUGUGGAUACUAUACAACCUACUACCUCA | 1.86 ± 0.11
42 | GGUCUGGUUACUUUACAACCUACUACCUCA | 1.69 ± 0.13
43 | CCUCUGGAUACUAUCAACCUACUACCUCA | 1.82 ± 0.12
44 | CCUCUGAAUACUAUACAACCUACUACCUCA | 2.09 ± 0.13
45 | GGUUGGAUACUAUACAACCUACUACCUCA | 1.78 ± 0.1
46 | CCUCUGGAUACUUUACAACCUACUACCUGA | 0.715 ± 0.1
47 | CCUCUGGAUACUAUACAACCACUACCUCA | 0.033 ± 0.0096
48 | GCUCUGCUUACUAUACAACCUACUACCUCA | 1.96 ± 0.12
49 | GGACUGGAUACUAUACAACGUACUACCUGA | 0.377 ± 0.047
50 | GGUCGUGGAUACUAUACAACCUACUACCUCA | 1.72 ± 0.093

Row | Sequence | pre-steady-state target cleavage rate
51 | GGAGACCUAACUAUACAACCUACUACCCCA | 0.867 ± 0.099
52 | CCUCUGGAUACGAUACAACCUACUACCUCA | 2.07 ± 0.11
53 | GGAGAGGAUACUAUACAACCUUCUAGCUCA | 0.0222 ± 0.0082
54 | CCUCUGGAUACUAAACAACCUACAACCUCA | 1.48 ± 0.12
55 | CCUCUGGAUACUAUACAACCUACUAACCUCA | 2.09 ± 0.13
56 | GGACUGGAUACAUAACAACCUACUACCUCA | 0.634 ± 0.11
57 | GGAGACCAUACUAUACAACCUACUACUUCA | 2.14 ± 0.14
58 | CCUCUGGUUACAAUACAACCUACUACCUCA | 2.15 ± 0.13
59 | GGAGACGAUACAAUUCAACCUACUACCUCA | 0.664 ± 0.073
60 | GGAGACCUUACUAUACAACCUACCACCUCA | 0.847 ± 0.06
61 | GCUCUGGAUACUAUAUAACCUACUACCUCA | 1.79 ± 0.1
62 | GGUGUGCAUACUAUACAACCUACUACCUCA | 1.73 ± 0.1
63 | CCUCUCGAUACUAUACAACCUACAACCUCA | 1.34 ± 0.077
64 | GCUCUCGAUACUAUACAACCUACUACCUGA | 1.07 ± 0.11
65 | GCUCAGGAUACUAUUCAACCUACUACCUCA | 2.09 ± 0.13
66 | GGACUGGAUAUUAUACAACCUACUACCUCA | 1.62 ± 0.11
67 | GCUCAGGAUACUAAACAACCUACUACCUCA | 1.95 ± 0.12
68 | GGAGACCUAUGUAUACCACCUACUACCUCA | 0.0149 ± 0.0026
69 | GGACUGGAUACUAUACAACCUACUACCUCCA | 2.19 ± 0.17
70 | GGUCUGAAUACUAUACAACCUACUACCUCA | 1.8 ± 0.097
71 | GGUCUGCAUUCUAUACAACCUACUACCUCA | 1.51 ± 0.11
72 | GGUCUGGAUACAAUACAACCUAGUACCUCA | 0.562 ± 0.054
73 | GGUUUGGAUACUAUACAACCUACUACCUCA | 1.81 ± 0.084
74 | CCUCUGGAUAUAUACAACCUACUACCUCA | 1.9 ± 0.12
